The campaign covered roughly 100,000 compounds. About 4,200 (4.2%) were called active. The list comes from a sample in which actives are over-represented; it also holds similar structures and randomly drawn compounds. Values without a mark were called inactive.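 The calls were made as follows: active = single-dose well whose peak fluorescence ratio is a statistical outlier from its plate by either plate-standardised score or position-corrected B-score; inactive = the rest.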

Voltage-dependent T-type calcium channel subunit alpha-1H (Homo sapiens), sequence (O95180 whole entry, looked up): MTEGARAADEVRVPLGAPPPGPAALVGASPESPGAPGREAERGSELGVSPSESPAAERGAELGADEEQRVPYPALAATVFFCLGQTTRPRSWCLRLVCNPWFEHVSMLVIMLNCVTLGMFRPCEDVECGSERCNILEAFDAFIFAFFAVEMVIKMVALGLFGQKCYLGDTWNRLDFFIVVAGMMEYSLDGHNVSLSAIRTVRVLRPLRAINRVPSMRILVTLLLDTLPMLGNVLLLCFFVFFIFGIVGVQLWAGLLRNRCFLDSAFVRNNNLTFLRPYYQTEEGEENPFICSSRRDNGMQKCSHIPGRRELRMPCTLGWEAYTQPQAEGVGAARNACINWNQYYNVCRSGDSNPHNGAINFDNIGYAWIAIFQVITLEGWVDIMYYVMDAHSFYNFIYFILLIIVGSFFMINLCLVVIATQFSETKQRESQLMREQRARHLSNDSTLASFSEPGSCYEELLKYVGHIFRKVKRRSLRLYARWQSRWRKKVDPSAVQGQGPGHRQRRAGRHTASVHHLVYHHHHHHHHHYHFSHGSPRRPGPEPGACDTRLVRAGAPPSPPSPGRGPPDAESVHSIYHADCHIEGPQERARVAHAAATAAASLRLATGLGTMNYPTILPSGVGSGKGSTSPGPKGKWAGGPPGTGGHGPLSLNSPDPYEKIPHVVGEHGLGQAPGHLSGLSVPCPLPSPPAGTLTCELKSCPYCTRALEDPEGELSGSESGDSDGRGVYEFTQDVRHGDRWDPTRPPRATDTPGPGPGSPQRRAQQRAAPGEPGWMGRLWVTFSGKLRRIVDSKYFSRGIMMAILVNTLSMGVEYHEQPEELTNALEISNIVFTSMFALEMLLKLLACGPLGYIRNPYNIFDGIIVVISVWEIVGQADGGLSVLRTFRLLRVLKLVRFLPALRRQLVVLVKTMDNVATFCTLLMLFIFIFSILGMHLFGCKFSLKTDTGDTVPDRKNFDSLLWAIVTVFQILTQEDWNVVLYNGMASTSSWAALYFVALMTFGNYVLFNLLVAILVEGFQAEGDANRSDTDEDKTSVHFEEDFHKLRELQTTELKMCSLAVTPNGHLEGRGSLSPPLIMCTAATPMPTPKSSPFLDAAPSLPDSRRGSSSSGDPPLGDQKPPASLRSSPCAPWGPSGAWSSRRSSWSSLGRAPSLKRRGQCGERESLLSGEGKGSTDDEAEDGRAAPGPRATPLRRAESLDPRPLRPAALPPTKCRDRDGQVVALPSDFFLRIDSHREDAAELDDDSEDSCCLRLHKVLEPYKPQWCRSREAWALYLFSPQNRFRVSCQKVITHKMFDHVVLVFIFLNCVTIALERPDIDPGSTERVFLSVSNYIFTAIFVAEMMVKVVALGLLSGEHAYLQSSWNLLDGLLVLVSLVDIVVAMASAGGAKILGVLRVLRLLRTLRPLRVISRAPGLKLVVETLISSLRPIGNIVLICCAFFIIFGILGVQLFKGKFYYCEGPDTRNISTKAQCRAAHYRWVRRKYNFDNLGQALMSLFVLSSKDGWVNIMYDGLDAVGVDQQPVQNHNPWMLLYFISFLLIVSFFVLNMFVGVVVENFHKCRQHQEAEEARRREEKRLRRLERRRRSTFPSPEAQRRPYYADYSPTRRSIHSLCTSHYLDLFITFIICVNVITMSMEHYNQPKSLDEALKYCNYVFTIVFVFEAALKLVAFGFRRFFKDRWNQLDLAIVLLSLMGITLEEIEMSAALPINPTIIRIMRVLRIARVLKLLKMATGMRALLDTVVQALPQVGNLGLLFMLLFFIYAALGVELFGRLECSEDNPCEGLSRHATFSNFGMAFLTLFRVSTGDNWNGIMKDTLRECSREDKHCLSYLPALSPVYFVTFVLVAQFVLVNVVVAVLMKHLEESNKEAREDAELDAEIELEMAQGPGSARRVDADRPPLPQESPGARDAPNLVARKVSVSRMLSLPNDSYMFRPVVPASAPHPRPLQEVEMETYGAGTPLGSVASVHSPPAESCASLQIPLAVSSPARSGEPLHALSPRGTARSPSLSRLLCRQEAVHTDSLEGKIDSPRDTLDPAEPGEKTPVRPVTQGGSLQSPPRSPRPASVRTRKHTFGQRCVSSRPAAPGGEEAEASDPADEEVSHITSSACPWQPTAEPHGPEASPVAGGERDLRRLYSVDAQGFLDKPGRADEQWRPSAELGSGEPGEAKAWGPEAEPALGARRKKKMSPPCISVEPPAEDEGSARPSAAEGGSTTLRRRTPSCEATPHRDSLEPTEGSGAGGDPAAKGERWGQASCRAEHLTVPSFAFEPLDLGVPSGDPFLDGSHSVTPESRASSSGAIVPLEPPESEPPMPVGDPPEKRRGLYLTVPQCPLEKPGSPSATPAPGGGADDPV

This assay concerns the target Voltage-dependent T-type calcium channel subunit alpha-1H (Homo sapiens) (UniProt O95180). The assay is described as follows: Cav3.2 calcium influx blockers – cell-based, Fluo-4 calcium fluorescence, FDSS, MLSMR library, primary screen (AID 449739). As to conditions: Cav3.2-expressing cells, at 10 µM, active compounds read low.
As to `CC(C)NC(=O)C(=O)NCCCOC(C)C`, the B-score is 0.568.

Turning to `CC(C)(C)NCC(O)COc1cccc2[nH]c(=O)[nH]c12` (centres undefined), the B-score is 2.63.

For `CCOc1ccc(C2=CC(c3ccccc3)n3ncnc3N2)cc1` (centres undefined), the B-score was -0.0885.

For the compound `Fc1ccccc1COc1ccccc1CNCc1ccncc1`, the B-score was 0.584.

Consider `c1ccc(Nc2n[nH]nc2-c2ccccc2)cc1`, for which the B-score was -7.14 (active).

With `CCOC(=O)/C(=C\c1ccc([N+](=O)[O-])cc1)C(=O)c1cc(C(C)=O)c(Nc2ccccc2)s1`, the B-score was 0.717.

With `C=CCn1c(N)cc(=O)nc1SCC(=O)Nc1cccc2ccccc12`, the B-score was -0.0155.

Take `CC(C)C(=O)NC(=S)Nc1ccccc1F`: the B-score is -0.107.

On to `Cn1c(=O)c2c(nc(SCC(=O)Nc3ccccc3N3CCCCC3)n2C)n(C)c1=O`, for which the B-score was -0.936.

As to `Cc1cccc(N2C(=O)C3C(c4ccccc4)OC4(C(=O)c5ccccc5C4=O)C3C2=O)c1` (centres undefined), the B-score was -0.244.

With `O=C(NC1=NCCS1)[C@H](Cc1ccccc1)N1C(=O)c2ccccc2C1=O`, the B-score is -0.0971.

With `CC(NC(=O)c1cc(-c2ccccc2)on1)c1ccccc1` (centres undefined), the B-score was 0.962.

As to `Cc1cccc(NC(=S)Nc2ccc(Br)cc2)c1`, the B-score is -1.14.

Take `O=C1CCCC2=C1C(c1ccccc1)n1c(s/c(=C/c3cccc(F)c3)c1=O)=N2` (centres undefined): the B-score is 0.975.

As to `O=C1c2ccccc2S(=O)(=O)N1CC(O)Cn1c2ccccc2c2ccccc21` (centres undefined), the B-score is -5.05 (active).

Regarding `O=c1cc(-c2ccccc2)[nH]c2cc(F)ccc12`, the B-score is -1.92.

Regarding `COc1ccc(NC(=O)Cn2c(-c3ccc(OC)cc3)cn(-c3ccc(C)cc3)c2=O)cc1`, the B-score is -4.33 (active).

Turning to `CCCOc1ccc(NC(=O)C2CCCNC2=O)cc1` (centres undefined), the B-score is -0.159.

Take `COC(C[C@@H]1O[C@@H]1C(=O)[C@H](C)OCc1ccccc1)OC`: the B-score was -0.00689.

Turning to `Cc1ccc(-c2csc(NC(=O)c3cccs3)n2)cc1`, the B-score is -1.5.

With `COP1(=O)C[C@@H](O)[C@@H](O)[C@@H](COCc2ccccc2)O1` (some centres undefined), the B-score was 0.634.

In the case of `Cn1cccc1Cc1nnc(SCC(=O)NCCc2ccccc2)n1-c1ccc(F)cc1`, the B-score was -2.55.

Regarding `COC(=O)[C@H](Cc1ccccc1)NC(=O)[C@@H]1C[C@H]1[C@@H](NC(=O)OCc1ccccc1)c1ccccc1`, the B-score is 0.0644.

On to `O=C(CSc1nnc(-c2ccccn2)n1-c1ccccc1)Nc1ccc2c(c1)OCO2`, for which the B-score is 0.144.

Turning to `CCN1C(=O)N[C@@H](c2ccccc2)[C@H](C(C)=O)[C@H]1C`, the B-score was 0.0204.

With `O=C(CSc1nnc(-c2ccco2)n1Cc1ccccc1)NC(=O)NCc1ccco1`, the B-score was -1.76.

With `Cc1ccc(/C=N/NC(=O)C2=NNC(c3ccccc3)(c3ccccc3)C2)c(O)c1`, the B-score is -6.92 (active).

Turning to `O=C(Nc1nnc(CCOCCOCCc2nnc(NC(=O)c3ccco3)s2)s1)c1ccco1`, the B-score was 0.766.

For the compound `O=C(COc1ccccc1)NCc1ccc2c(c1)OCO2`, the B-score was -1.91.

Turning to `Cc1nn(C)c(Oc2ccccc2)c1CCNS(=O)(=O)c1ccc(F)cc1`, the B-score was -1.06.

For the compound `Cc1cc(C(=O)NCCCc2ccccc2)no1`, the B-score was 0.538.

In the case of `CCCn1c(SCC(=O)Nc2cccc(C(=O)OCC)c2)nnc1-c1ccoc1C`, the B-score is -5.22 (active).

With `COc1ccccc1N(C(=O)Cn1nnc2ccccc21)C(C(=O)NCc1ccco1)c1ccc(C)o1` (centres undefined), the B-score is -6.1 (active).

As to `Cc1ccc(-c2cc(=O)c3ccc(F)cc3[nH]2)cc1`, the B-score was -1.19.

On to `CCCCOc1ccc(N(CC(=O)NCC2CCCO2)C(=O)CCC(=O)Nc2cc(C)ccn2)cc1` (centres undefined), for which the B-score was -9.41 (active).

Take `O=C(Cn1c(=O)sc2ccccc21)Nc1ccc2c(c1)OCCO2`: the B-score is 0.666.

Turning to `CC1=CC(C)(C)Nc2ccc(OC(=O)CN3C(=O)C4CCCCC4C3=O)cc21` (centres undefined), the B-score was -0.00954.

`O=C(CC1N=C2c3ccccc3N=C(SCc3ccccc3Cl)N2C1=O)NCc1ccco1` (centres undefined): the B-score was -4.98 (active).

Take `CNC(=O)c1csc(-c2ccccc2)n1`: the B-score is 0.414.

Consider `CCCSc1nc2c(c(=O)[nH]c(=O)n2C)n1CCc1ccccc1`, for which the B-score is -0.0804.

Regarding `CCOC(=O)c1cc(NC(=O)c2ccc(Cl)cc2)c(=O)oc1-c1ccccc1`, the B-score was -0.21.

In the case of `O=c1[nH]n(-c2cccc(Cl)c2)c2ncccc12`, the B-score is 0.173.

For the compound `CCc1ccc2c(c1)cc(CN(C(=S)Nc1ccccc1Cl)C1CC1)c1nnnn12`, the B-score was 0.523.

`CCC1(CC)C(=O)C2=C3C1[C@H](C(=O)OC)C=C(C(=O)OC)C[C@H]3[C@H]1C(=O)N(Cc3ccccc3)C(=O)[C@H]1[C@H]2C` (some centres undefined): the B-score was 0.691.

Regarding `COc1ccccc1NC(=O)[C@H](COCc1ccccc1)NC(=O)OC(C)(C)C`, the B-score is -4.41 (active).

`COC(=O)c1ccc(NC(=O)CN(c2ccc(C)cc2)S(=O)(=O)c2c(C)n[nH]c2C)cc1`: the B-score is -2.02.

For the compound `COc1cc(OC)cc(C(=O)NC2CCN(C(=O)N3c4ccccc4Sc4ccccc43)CC2)c1`, the B-score is -3.52 (active).

Turning to `COc1ccc(C2/C=C\CN(S(=O)(=O)c3cccs3)CC(=O)N2Cc2ccc(F)cc2)cc1` (centres undefined), the B-score is -1.93.

Consider `O=C(NCC(=O)N(Cc1cccs1)C(C(=O)NC1CCCCC1)c1ccco1)c1cccs1` (centres undefined), for which the B-score is -6.73 (active).

For the compound `CCCCn1c(CN2CCN(CCO)CC2)nc2ccccc21`, the B-score was 1.86.

As for `COc1ccc(C(=O)Nc2ncc3c(n2)-c2ccccc2CC3)cc1`, the B-score was 0.00103.

In the case of `O=C(CSc1nnc(-c2cccnc2)n1Cc1ccco1)c1ccc(Cl)cc1`, the B-score was 0.695.

`CCOC(=O)c1ccc(NC(=O)c2nc[nH]c2C(=O)NCc2ccccc2)cc1`: the B-score was -0.706.

For `CCCCCCc1cc2cc(-c3nnc(-c4ccccc4)o3)c(=O)oc2cc1O`, the B-score was -8.89 (active).

Turning to `COc1ccc(OC)c(/C=N/NC(=O)CSc2nnc(C)n2-c2ccccc2)c1`, the B-score is 2.

On to `O=C(O)C1=C[C@H](c2cccs2)C[C@H](OCCCCO)O1`, for which the B-score is 0.408.

`CNC(=O)c1[nH]cnc1C(=O)N[C@@H](CC(C)C)C(=O)OC(C)(C)C`: the B-score is 0.371.

On to `C=CCn1c(Cn2nnc3ccccc32)nnc1SCC(=O)N/N=C/c1cc(Br)cc(OC)c1O`, for which the B-score is 0.722.

With `COc1ccc(-c2nn(-c3ccccc3)cc2C(=O)Nc2nccs2)cc1OC`, the B-score is -3.24.

Turning to `Cn1c(C(=O)N2CCC(C(N)=O)CC2)cc2c(=O)n(C)c3ccccc3c21`, the B-score was 0.0764.

With `CS(=O)(=O)N(CC(=O)N1CCN(c2ccc(F)cc2)CC1)C1CCCCC1`, the B-score is 1.32.

Turning to `O=C(c1ccc(F)cc1)c1c[nH]c(C(=O)NCc2cccnc2)c1`, the B-score was 1.02.

On to `Cc1cccc(OCc2nnc(SCn3nnc4ccccc4c3=O)o2)c1`, for which the B-score was -6.05 (active).

For the compound `O=C(CN1CCN(C(=O)c2ccco2)CC1)Nc1ccc(Cl)c(C(F)(F)F)c1`, the B-score was -6.28 (active).

Turning to `CCCCCCNS(=O)(=O)c1ccccc1Br`, the B-score is -1.42.

Turning to `CCN(CC)S(=O)(=O)c1ccc(N(C)Cc2ccc(C(F)(F)F)cc2)nc1`, the B-score is -5.7 (active).

On to `CC1(C)CC(=O)C2=C(C1)N=C1SCCC(=O)N1C2c1ccc(C(F)(F)F)cc1` (centres undefined), for which the B-score was -1.88.

Take `C#CCNC(=O)[C@H](Cc1ccc(C(=O)c2ccccc2)cc1)NC(=O)OC(C)(C)C`: the B-score was 0.229.

With `NS(=O)(=O)c1ccc(Nc2nc(-c3ccccc3)cs2)cc1`, the B-score is 0.0269.

Turning to `Cc1cnc(NC(=O)CSc2c(Cl)cccc2Cl)s1`, the B-score was -0.466.

For `CCn1c(SCC(=O)Nc2nc3ccc(OC)cc3s2)nnc1-c1ccoc1C`, the B-score was -3.69.

Take `O=[N+]([O-])c1ccccc1NCc1ccc(Cl)cc1`: the B-score was -0.134.

On to `O=C(CCCn1c(SCC(=O)c2ccc(F)cc2)nc2ccccc2c1=O)NCc1ccco1`, for which the B-score is -2.82.

For the compound `COc1cc(/C=N\NC(=O)CNC(=O)c2cccc([N+](=O)[O-])c2)ccc1O`, the B-score was 0.194.

In the case of `CNC(=O)c1ccc2nc(NC(C)=O)sc2c1`, the B-score is 1.09.

Consider `COc1ccc(OC)c(NC(=O)CN2CCN(C(=O)c3ccco3)CC2)c1`, for which the B-score is 1.23.

With `O=C(CC(Cc1ccccc1)C(=O)O)NCCc1ccc2c(c1)OCO2` (centres undefined), the B-score is -0.225.

With `CCn1cc(C(=O)NCc2ccc3c(c2)OCO3)c2cc(OC)c(OC)cc2c1=O`, the B-score was 0.417.

With `O=S(=O)(c1cnccc1N1CCN(/N=C/c2ccc(Br)cc2)CC1)N1CCCCC1`, the B-score is -0.791.

For `COc1cccc(N(CC(=O)N2CCc3ccccc3C2)S(C)(=O)=O)c1`, the B-score was 1.04.

On to `FC(F)(F)c1cc(C(F)(F)F)c2ccc(N3CCN(c4ccccc4)CC3)nc2n1`, for which the B-score was -0.29.

In the case of `O=C(Nc1ccccc1)OCc1cn(-c2ccc(Cl)cc2)nn1`, the B-score was -0.643.

In the case of `O=C(O)c1cnn2c(C(F)(F)F)cc(-c3ccccc3)nc12`, the B-score is 1.18.

Turning to `O=C(CNC(=O)Cc1ccccc1)NCC(=O)OCC(=O)c1ccccc1Cl`, the B-score was 0.107.

On to `c1cnc(Nc2nc(-c3ccc4ccccc4c3)cs2)nc1`, for which the B-score is 0.515.

As for `CC1C/C(=N/NC(=O)c2cccs2)CC(C)(C)C1` (centres undefined), the B-score is 0.092.

Turning to `C=C(C)Cn1c(C)cc(C)c(S(=O)(=O)c2ccccc2C)c1=O`, the B-score is -4.84 (active).

Regarding `O=C(Cc1ncc(C(F)(F)F)cc1Cl)Nc1cccc(Br)c1`, the B-score is -4.67 (active).

For `CCN(CC)S(=O)(=O)c1cc([N+](=O)[O-])ccc1NNC(=O)Nc1ccccc1`, the B-score is -4.53 (active).

The values above are taken from PubChem BioAssay AID449739 (Vanderbilt High Throughput Screening Facility, 2010).
